Screens as filed in PubChem.
Many of the other results were omitted from the sample, so hits are more common in it than they were.
VDR inh: blocks the human vitamin D receptor; Potency, µM, usual class: inhibitors; VDR-SRC2-3 peptide fluorescence polarization, 2 h; P11473; 400,000 compounds, 0.93% hits
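Fluorescence polarization assay measuring small-molecule disruption of VDR binding to the coregulator peptide SRC2-3. Compounds were pin-transferred (23 nl) into the reagent mix and incubated 2 h at room temperature before reading.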
Glioma ERSR ind: induces the endoplasmic reticulum stress response in human glioma cells. U87-MG GRP78 promoter luciferase reporter, 16 h. Potency, µM, hits mostly activators. 420,000 compounds, 0.02% hits; further: series mostly up to about 76 µM; nearly all actives have a fitted effect of over 35% in size
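Stably transfected U87-MG glioma cells carrying a GRP78-based luciferase sensor; 16 h compound incubation. Luminescence end-point read 10 min after Bright-Glo addition at room temperature.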
G9a inh: inhibitors of human histone lysine methyltransferase G9a; Q96KQ7; AID 504332; G9a H3K9 monomethylation, AlphaScreen, 2 h; Potency, µM (doses to about 102 µM), actives largely listed as inhibitors; 350,000 compounds, 8.8% hits; further: nearly all actives have a fitted effect of over 75% in size
Target sequence (Q96KQ7 913-1193 limits assumed): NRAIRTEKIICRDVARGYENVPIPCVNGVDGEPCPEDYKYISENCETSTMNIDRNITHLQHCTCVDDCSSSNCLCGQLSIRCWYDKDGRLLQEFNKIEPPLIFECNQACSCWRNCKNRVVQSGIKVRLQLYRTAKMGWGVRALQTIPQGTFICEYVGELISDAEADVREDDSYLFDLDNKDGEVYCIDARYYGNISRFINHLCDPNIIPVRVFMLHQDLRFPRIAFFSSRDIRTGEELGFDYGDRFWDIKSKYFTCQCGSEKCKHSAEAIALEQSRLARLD
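G9a (20 nM) was preincubated 15 min with compound, then reacted 2 h at room temperature with 500 nM biotin-H3K9 peptide and 20 µM SAM. Monomethyl-H3K9 detected by AlphaScreen using anti-H3K9me1 antibody.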
Sfp inh: inhibitors of Bacillus subtilis Sfp phosphopantetheinyl transferase | 310,000 compounds, 3.5% hits | Biochemical Sfp PPTase activity, qHTS | AID 1490 | Potency, µM, usual class: inhibitors | Q9F4F7;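 further: the enzyme is Sfp with the accession as filed and its product quenches rhodamine fluorescence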
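Fluorescence-quenching assay with 15 nM Sfp, 5 uM rhodamine-CoA and 12.5 uM BHQ-2-labelled ybbR peptide in pH 7.6 Hepes/MgCl2 buffer. Enzyme was pre-incubated with compound for 15 min at room temperature. Rate was taken from the 30-min fluorescence change (525/598 nm).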
12-LOX inh: inhibitors of human 12S-lipoxygenase ALOX12. Potency, µM (titrated, usually from 108 µM), usual class: inhibitors. 580,000 compounds, 1.1% hits. AID 1671190. purified 12hLO, xylenol orange hydroperoxide absorbance. P18054
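Purified human 12hLO at 150 nM in 25 mM Hepes, 0.01% Triton X-100, pH 7.0, preincubated 15 min at room temperature with compound. Reaction started with 40 uM arachidonic acid, 30 min at room temperature. Hydroperoxide measured by Fe-xylenol orange, 573/405 nm absorbance ratio.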
Hits are given with their value; n = inactive; u = inconclusive; x = not tested or not shown; [ ] = remark or other dose. The call rests on the fitted dose curve; in most records, active means well fitted curve in the direction sought with a large enough effect; inconclusive means small, poorly fitted or top-dose-only effect, or another doubt; inactive means no such curve, though single readings can be large; an effect the other way counts as inactive or inconclusive.

SMILES	VDR inh	Glioma ERSR ind	G9a inh	Sfp inh	12-LOX inh
CCNC(=O)NC(=O)CSc1ccc2ccccc2n1	x	x	x	x	n
O=C(/C(=N\O)n1cncn1)c1ccc(Cl)cc1Cl	n	n	n	n	n
C=CC(C1=CC(=O)C(OC)=C(OC)C1=O)c1ccccc1 (configuration not stated)	1µM	n	x	1.8µM	x
CN1CCc2c(n(CC(O)CN(CCO)CCO)c3ccccc23)C1=O (configuration not stated)	n	n	35µM	u	n
COc1ccc(CNC(=O)c2ccc(NC(=O)N3CCSc4nc(C)cc(C)c43)cc2)c(OC)c1	x	x	x	x	n
C=CCn1c(-c2cccc(S(=O)(=O)N3CCOCC3)c2)n[nH]c1=S	n	n	7.1µM	x	u
Cc1cccc(CSc2nnc(CCNC(=O)OC(C)(C)C)o2)c1	n	n	n	n	7.9µM
Nn1c(Cc2ccccc2F)nnc1SCCOc1ccc(Cl)cc1	n	n	n	n	n
CC1CCN(C(=O)c2cn3ccnc(-c4ccc(F)cc4)c3n2)CC1	x	x	x	x	n
O=C(Nc1ccc(F)cc1)C(=O)c1c[nH]c2ccccc12	x	x	x	x	n
O=c1cc(/C=C/c2ccccc2)oc2c1ccc1ccccc12	u	n	u	79.4µM	n
c1ccc(C2=Nn3c(Cn4nnc5ccccc54)nnc3SC2)cc1	n	n	u	n	n
CN(CC(=O)NC1CCCC1)Cc1cccc(C#N)c1	x	x	x	x	n
CCCSc1nn(CCN(C)C)c2nc3sc4c(c3c(=O)n12)CCCC4	x	x	x	x	n
COc1ccc(CSCCc2n[nH]c(=S)n2-c2ccccc2)cc1C	n	n	2µM	n	u
CCOCC(=O)Nc1nnc(C)s1	n	n	45µM	n	u
Cc1cc(N=Cc2cc(Br)ccc2O)no1	n	n	n	n	u
Cc1cc(Nc2ccccc2F)n2ncnc2n1	n	n	50µM	n	u
Cc1cccc(S(=O)(=O)Nc2nc3ccccc3nc2Nc2ccc3c(c2)OCO3)c1	n	n	45µM	n	n
COc1ccccc1-n1c(SCC(=O)NCc2ccc3c(c2)OCO3)nc2cc([N+](=O)[O-])ccc21	u	n	u	n	u
Cc1nc(SCN2C(=O)c3ccccc3C2=O)n[nH]1	n	n	8.9µM	n	n
CNc1nccc(N2CCC(CC(=O)NCCC(C)C)CC2)n1	x	x	x	x	n
CC(C)(C)CCN1CC(Oc2cccc(C(=O)N3CCOCC3)c2)C1	x	x	x	x	22.4µM
CC(C)NC(=O)c1cccc(NC(=O)Nc2ccc(Cl)cc2)c1	x	x	x	x	n
Cc1ccccc1CC(=O)N1CCC2(CC1)NC(=O)N(c1cccc(F)c1)N2	x	x	x	x	2.8µM
SMILES	VDR inh	Glioma ERSR ind	G9a inh	Sfp inh	12-LOX inh
O=C1C(n2ccc3ccccc32)c2cccc(F)c2N1Cc1ccc(C(F)(F)F)cc1 (configuration not stated)	x	x	x	x	45µM
COc1ccc(NS(=O)(=O)c2cc(NC(=O)C3CC3)ccc2N2CCCCC2)cc1	n	n	n	n	n
O=S(=O)(c1ccccc1)N1CCN(CCO)CC1	n	n	x	n	n
Cc1c(CC(=O)O)c(=O)oc2cc(OCc3ccccc3)ccc12	x	x	x	x	n
CNC(=O)c1ccc(-c2sc3nc(N4CCOCC4)c4c(c3c2N)CC(C)(C)OC4)o1	n	n	n[0.501 µM]	79µM	n
CCOc1ccc2c(O)csc2c1	u	n	u	50µM	u
CCn1c(C)[n+](CC)c2ccc(S(=O)(=O)N(C)C)cc21	n	n	45µM	n	u
CCCNC(=O)C1CCCN1S(=O)(=O)c1ccc(Br)s1 (configuration not stated)	x	x	x	x	n
CN(C)c1ccc(CNC(=O)CCCN2C(=O)c3cccnc3Oc3ccc(Cl)cc32)cc1	n	n	11.2µM	x	u
CCOC(=O)c1[nH]c2c(c1C)C(=O)CC(c1ccco1)C2 (configuration not stated)	n	n	u	25µM	n
